{
  "source": "PubChem BioAssay",
  "note": "Values without a mark were called inactive. Activity calls are given as the source filed them. Rule as the data show it: active = inhibition above about 30%; inactive = the rest.",
  "data": [
    {"tested_on": "transactivating tegument protein VP16 (Human herpesvirus 1), Gal4-VP16 luciferase reporter", "experiment": "repression of VP16-driven luciferase reporter – cell-based, luminescence, high throughput, counter-screen for SRC3 inhibitor project (AID 588794)", "conditions": "mammalian cells, at 3.6 µM, hits give high values", "values": [
      {"smiles": "Cc1sc(NC(=O)Cc2ccc3c(c2)OCO3)nc1-c1ccc2c(c1)CCN2C(=O)c1ccc(F)cc1", "inhibition": "30.3% (active)"},
      {"smiles": "COc1ccc(NC(=O)c2cc([N+](=O)[O-])ccc2O)cc1", "inhibition": "35.5% (active)"},
      {"smiles": "Cc1cc(C(=O)NNc2ccc(F)cc2)no1", "inhibition": "7.33%"},
      {"smiles": "C(=Cc1cnc2ccccc2n1)c1ccc2c(c1)OCO2", "inhibition": "25.1%"},
      {"smiles": "Cc1nc2ccc(NC(=O)c3ccc(Cl)c(S(=O)(=O)N(C)c4ccccc4)c3)cc2s1", "inhibition": "35.7% (active)"},
      {"smiles": "Cn1c(/C=C/c2ccc(Cl)cc2)c([N+](=O)[O-])c(=O)n(C)c1=O", "inhibition": "35.7% (active)"},
      {"smiles": "CCOc1ccc(-n2c(C)c(C(C)=O)c3cc(OC(C)=O)ccc32)cc1", "inhibition": "44.5% (active)"},
      {"smiles": "Cc1ccc(C(=O)NCCn2cc(SCC(=O)Nc3nnc(C)s3)c3ccccc32)cc1", "inhibition": "4.22%"},
      {"smiles": "Nc1nc(=O)n(C2OC(CO)C(O)C2O)cc1F", "note": "(stereo unspecified)", "inhibition": "31.5% (active)"},
      {"smiles": "Cn1c(Sc2ccc(Cl)cc2)c(C=O)c2ccccc21", "inhibition": "43.6% (active)"},
      {"smiles": "CC[n+]1ccccc1/C=C/c1ccc(N(C)C)cc1", "inhibition": "47.5% (active)"},
      {"smiles": "CC(=O)N(C(C)=O)c1ncc2c([nH]c3ccccc32)c1C#N", "inhibition": "30.6% (active)"},
      {"smiles": "O=C(NCc1cccs1)c1nc2c(nnn2Cc2ccccc2Cl)c(=O)[nH]1", "inhibition": "79.5% (active)"},
      {"smiles": "c1nc2sc3c(c2c2nnnn12)CCCC3", "inhibition": "24.2%"},
      {"smiles": "Cn1c(/C=C/c2ccc(Cl)cc2Cl)c([N+](=O)[O-])c(=O)n(C)c1=O", "inhibition": "51.5% (active)"},
      {"smiles": "CC(=O)c1ccc(Nc2ncnc3ccc(Br)cc23)cc1", "inhibition": "39.7% (active)"}
    ]}
  ]
}
